PubChem BioAssay AID624490 (Broad Institute, 2012)
Potency and affinity values are given separately. Active and inactive are the calls of the source.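 Rule for the calls: active = compounds whose fitted half-maximal drop in cell ATP occurs at no more than twice the top tested dose; inconclusive = flat moderate signal drop, or unreliable curve fit; inactive = the rest.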

Assay: A375 melanoma cell cytotoxicity, dose response, counter-screen for MITF inhibitor project, CellTiter-Glo luminescence, dry powder, set 7 (AID 624490)
Details: A375 viability, ATP luminescence (CellTiter-Glo), 24 h; series mostly up to 35 µM

| SMILES | outcome |
| --- | --- |
| NC1=C(NS(=O)(=O)c2ccc(Br)cc2)C(=O)c2ccccc2C1=O | inactive |
| O=C1C(Nc2ccccc2)=C(c2ccccc2)C(=O)c2ccccc21 | inactive |
| NC1=C(NS(=O)(=O)c2ccc(Br)s2)C(=O)c2ccccc2C1=O | inactive |
